Molecules are shown by their SMILES. Compounds without any hit were thinned out: in the full panel of roughly 79,000, 15% have a hit. Unmarked numbers belong to inactive results. Calls of active or inactive are those of the source. Rule as the data show it: active = growth inhibition above about 70%; inactive = the rest.

This assay can be described thus: NCI Yeast Anticancer Drug Screen. Data for the bub3 strain (AID 167). As to conditions: S. cerevisiae bub3 mutant strain, at 50.0 µM (retest, dose inferred, filed as 5.0), stronger effect = higher value. Summed up: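 Whole-cell yeast assay. The mutant strain was incubated with compounds, and growth inhibition was determined by comparison with vehicle-treated cells.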
Consider `CCCC(C)(COC(N)=O)COC(=O)NC1CC1` (stereo not given), for which the growth inhibition was -5%.
Consider `O=C(O)C(CSC(c1ccccc1)c1ccccc1)NC(=O)C(c1ccccc1)c1ccccc1` (stereo not given), for which the growth inhibition was 64%.
Regarding `CC1=CC2CC(C)=C(CC[C@]3(C)CC[C@H]([C@@H](C)C(=O)O)OO3)C(C)(C)C2CC1` (stereo not given in full), the growth inhibition was 98% (active).
For the molecule `O=[N+]([O-])/C=C/c1c(Cl)cccc1Cl`, the growth inhibition was 99% (active).
With `O=[n+]1c2ccccc2n([O-])c2ccccc21.[Cl][Cu][Cl]` the figure was 98% (active); with `CC(=O)C(CN1CCOCC1)C(c1ccccc1)c1c(O)c2ccccc2oc1=O` (stereo not given), 83% (active); with `CC(C)c1oc(=O)cc2c1C(O)C1OC(=O)C3(C)C(O)C4OC4C2(C)C13` (stereo not given), 76% (active).
In the case of `C#CCN1C(=O)N(CC#C)C(=O)C(CC#C)(C(CC=C)c2ccccc2)C1=O` (stereo not given), the growth inhibition was 98% (active).
On to `COC(=O)C1c2c(C)cc3n2C(C=CC3)C1C(=O)OC` (stereo not given), for which the growth inhibition is 92% (active).
Take `[Cl][Hg][c]1ccc(Cl)s1`: the growth inhibition is 100% (active).
On to `N#CC(Cl)(Cl)CCl`, for which the growth inhibition was 99% (active).
Turning to `O=C1CCC(=O)N1SC(Cl)(Cl)Cl`, the growth inhibition is 2%.
Regarding `CCCC(=O)O.CCCC(=O)O.CCCC(=O)O.CCCC(=O)O.[Rh].[Rh]`, the growth inhibition was 64%.
For `CC(CCC/C=C/CCCN(C)C(=N)N)CC(C)C1OC(=O)C(C)C(O)/C=C/C(C)C(O)C(C)C(O)C(C)C(O)CCCC(O)CC2(O)OC(CC(OC(=O)CC(=O)O)CC(O)CC(O)C(C)C(O)/C=C/C=C/C1C)CC(O)C2O` (stereo not given) the value was 99% (active); for `OC(CN(CCCl)CCCl)C(O)C(O)C(O)CN(CCCl)CCCl` (stereo not given), 11%.
